This note sets out measurements from publication PMC4242493, “Sequence specificity incompletely defines the genome-wide occupancy of Myc”.

In all, about 33,000 sequences were measured (“normalized occupancy”: median about 0.075, highest 2% from about 0.095 on). Only a selection was taken, and the highest values are over-represented in it overall.

MaxL homodimer, sequence (P61244 whole entry): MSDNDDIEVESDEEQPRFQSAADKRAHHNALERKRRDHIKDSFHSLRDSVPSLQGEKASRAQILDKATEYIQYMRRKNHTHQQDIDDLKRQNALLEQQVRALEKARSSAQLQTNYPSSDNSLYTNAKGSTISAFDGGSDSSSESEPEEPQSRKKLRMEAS

The assay addresses MaxL homodimer (Homo sapiens, UniProt P61244 1-160). The experiment in a line: universal protein-binding microarray (PBM); PBS-based mixture, 10 nM His-tagged protein dimer, 2% milk, 200 ng/uL BSA, 50 ng/uL salmon testes DNA, 0.02% TX-100; detection with Alexa 488 anti-His antibody;; high values mean tight binding. The note with it: protein: recombinant; tags: C-terminal His-tag (pET21a); chain copies: 2; dsDNA, one strand shown. In a few lines:
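His-tagged protein dimer at 10 nM was incubated on Agilent 4 x 44 K arrays with the 'all 10-mer' universal design. Bound protein was tagged with 10 ng/μL fluorophore-conjugated anti-His antibody, and arrays were scanned on a GenePix 4400A. Binding occupancy for each 8-mer is its fluorescence intensity normalised to the highest-ranked 8-mer's intensity.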
CCAATGGA: the binding signal is 0.0747 normalized occupancy.
Then CTGGACGA, with 0.0734 normalized occupancy; and CGATTGGC, with 0.0736 normalized occupancy.
On to CGCCACGC, for which the binding signal was 0.0953 normalized occupancy.
With ATGTATTC the figure was 0.0814 normalized occupancy.
On to ACAGATCT, for which the binding signal was found to be 0.0745 normalized occupancy.
Then ACGTGACA, with 0.108 normalized occupancy; and ACGTGGTA, with 0.115 normalized occupancy; and ACCATATC, with 0.0845 normalized occupancy.
On to ACACATAT, for which the binding signal is 0.0874 normalized occupancy.
Then ATTCAGTA, with 0.0734 normalized occupancy.
Then ACGAGACA, with 0.0856 normalized occupancy; and CAACCCAC, with 0.082 normalized occupancy; and AAATGCGG, with 0.0791 normalized occupancy.
With AGACTGTA the figure was 0.0748 normalized occupancy.
In the case of ACATGTAG, the binding signal was found to be 0.101 normalized occupancy.
With ACGTGTGG the figure was 0.104 normalized occupancy.
On to ACTTTGAA, for which the binding signal came out at 0.0759 normalized occupancy.
Then CAGCATGC, with 0.126 normalized occupancy.
CCGGTGAG: the binding signal amounted to 0.0746 normalized occupancy.
Then ACTTTTAT, with 0.0748 normalized occupancy.
With CTCATTCC the figure was 0.0776 normalized occupancy; with ACACGCAT, 0.0976 normalized occupancy; with AAACCATA, 0.0792 normalized occupancy.
With CATATGCG the figure was 0.105 normalized occupancy; with CACACGTC, 0.0858 normalized occupancy; with TGAGAGAA, 0.0879 normalized occupancy.
As for GACAGTAA, the binding signal is 0.0794 normalized occupancy.
Then CATACATG, with 0.0969 normalized occupancy; and TAGAACAA, with 0.0771 normalized occupancy; and CATGGGAA, with 0.0896 normalized occupancy.
CACATGCG: the binding signal was determined as 0.159 normalized occupancy.
With AAAGTGGA the figure was 0.0743 normalized occupancy; with GGTCTTAA, 0.075 normalized occupancy.
With AGAACGTA the figure was 0.0742 normalized occupancy.
Then CATGTTTA, with 0.0975 normalized occupancy; and ACAGGTGC, with 0.0832 normalized occupancy.
On to ATACATGA, for which the binding signal came out at 0.0834 normalized occupancy.
With ACCGTGCA the figure was 0.0786 normalized occupancy; with CCCACCCC, 0.0962 normalized occupancy; with GCACATGA, 0.12 normalized occupancy.
With ACGCCGAA the figure was 0.0725 normalized occupancy.
With CGGTGTAC the figure was 0.0764 normalized occupancy.
For the sequence ACACATTG, the binding signal came out at 0.102 normalized occupancy.
With CAAGTGTG the figure was 0.086 normalized occupancy; with ACCATCCT, 0.0757 normalized occupancy; with AATGTACA, 0.0818 normalized occupancy.
Then CACCACGA, with 0.082 normalized occupancy; and ATAGCGTC, with 0.0734 normalized occupancy.
Then ACCACATG, with 0.192 normalized occupancy; and ATTGGGGC, with 0.0771 normalized occupancy.
As to GTCACTAA, the binding signal came out at 0.0757 normalized occupancy.
With AAGCTACG the figure was 0.0726 normalized occupancy; with CGGTACAC, 0.0815 normalized occupancy.
With CGACAGCA the figure was 0.0797 normalized occupancy; with CGACGCTA, 0.0724 normalized occupancy; with AACGCCCG, 0.0749 normalized occupancy.
Take CGCATTCA: the binding signal was 0.0752 normalized occupancy.
With CCGCATAA the figure was 0.0821 normalized occupancy; with AACCACGG, 0.0843 normalized occupancy.
Turning to TGCATGAA, the binding signal amounted to 0.0821 normalized occupancy.
Then CCATGTTC, with 0.0828 normalized occupancy; and ACGTGACC, with 0.103 normalized occupancy.
With TGTTACAA the figure was 0.0777 normalized occupancy; with ATGTCAAT, 0.0778 normalized occupancy.
With CACATTGC, the binding signal is 0.0923 normalized occupancy.
As to CGTTGCCA, the binding signal stood at 0.0801 normalized occupancy.
Then AGTATGCG, with 0.077 normalized occupancy; and ACATGCGA, with 0.0989 normalized occupancy; and TAGACACA, with 0.0829 normalized occupancy.
Then CCCCACGG, with 0.0843 normalized occupancy; and CCTCAACC, with 0.0752 normalized occupancy.
For the sequence CGACATGC, the binding signal came out at 0.0992 normalized occupancy.
With AGCTACAA the figure was 0.0722 normalized occupancy; with CATGAGAG, 0.0941 normalized occupancy; with AAGGCATT, 0.0725 normalized occupancy.
Then AAACACGG, with 0.0741 normalized occupancy; and CCGTACGC, with 0.072 normalized occupancy.
With CTATGGCA the figure was 0.0779 normalized occupancy.
Take ACGTAGCG: the binding signal was 0.0805 normalized occupancy.
Turning to AATGCTCA, the binding signal was 0.0829 normalized occupancy.
On to GGTAGTCA, for which the binding signal was 0.0743 normalized occupancy.
Then CACGAGGC, with 0.134 normalized occupancy; and AGGACCAT, with 0.0823 normalized occupancy; and CTCGTGCA, with 0.1 normalized occupancy.
Then CCCACACA, with 0.0838 normalized occupancy; and ATGCCCTG, with 0.0757 normalized occupancy; and ACCGCATC, with 0.0749 normalized occupancy.
As to GCATGGTA, the binding signal was found to be 0.106 normalized occupancy.
For GGGTGCTA, the binding signal came out at 0.0789 normalized occupancy.
Then ACCATGGT, with 0.0862 normalized occupancy; and CATGCCCC, with 0.0965 normalized occupancy; and AGCGTGTG, with 0.0954 normalized occupancy.
Turning to CAGCAGAG, the binding signal was 0.0727 normalized occupancy.
Turning to GGATGTGA, the binding signal amounted to 0.0786 normalized occupancy.
Then AACCACGA, with 0.0902 normalized occupancy; and CAACGCTC, with 0.0772 normalized occupancy.
With AACGAGGA the figure was 0.088 normalized occupancy; with CCCCCACG, 0.0958 normalized occupancy; with ATTCCAAT, 0.0727 normalized occupancy.
Then AAGCGTGG, with 0.121 normalized occupancy.
As for CCCATGCC, the binding signal stood at 0.0969 normalized occupancy.
Then AAGTAGGA, with 0.0726 normalized occupancy; and AAAATAGG, with 0.076 normalized occupancy.
With CTACACGC the figure was 0.0967 normalized occupancy.
Then ATAAGAGG, with 0.073 normalized occupancy; and TCTGTTAA, with 0.0739 normalized occupancy; and ACTTGTAC, with 0.0751 normalized occupancy.
On to ACATGTCG, for which the binding signal is 0.1 normalized occupancy.
With CATGGGGC the figure was 0.0935 normalized occupancy; with ATGCCCAG, 0.0765 normalized occupancy.
With CTCTATTA the figure was 0.0807 normalized occupancy; with GATGCGTA, 0.0807 normalized occupancy.
With CGATGATA the figure was 0.0772 normalized occupancy; with GGCGTCGA, 0.0725 normalized occupancy; with ATGAACAA, 0.0807 normalized occupancy.
With GGGTCTAC, the binding signal came to 0.0725 normalized occupancy.
With ACGTGAGT the figure was 0.0893 normalized occupancy.
For GCACGCGA, the binding signal amounted to 0.109 normalized occupancy.
With CACCTGGA the figure was 0.0905 normalized occupancy; with CGGTCTCA, 0.0736 normalized occupancy; with GCGTGTCC, 0.0957 normalized occupancy.
Take AGGTGTAT: the binding signal was determined as 0.0924 normalized occupancy.
With CCCGTCCC the figure was 0.0747 normalized occupancy; with AGTCGTGA, 0.0749 normalized occupancy; with ACAAACCT, 0.0779 normalized occupancy.
With CCTTAGGC the figure was 0.0728 normalized occupancy; with CCTCGTTC, 0.0806 normalized occupancy; with CTTTTTGA, 0.0761 normalized occupancy.
Then GATGCAAA, with 0.0761 normalized occupancy; and GTAAATCA, with 0.0784 normalized occupancy; and CATGCTGC, with 0.122 normalized occupancy.
Consider ATGACGTG, for which the binding signal stood at 0.0885 normalized occupancy.
Then CATGCAGC, with 0.0946 normalized occupancy; and ATAGTCAG, with 0.0801 normalized occupancy; and CGGCATAC, with 0.0757 normalized occupancy.
Then ATTCCGAC, with 0.0732 normalized occupancy.
With CCACGTTA the figure was 0.105 normalized occupancy.
For the sequence CTGTAATA, the binding signal was 0.0777 normalized occupancy.
In the case of ATGGATGC, the binding signal was found to be 0.082 normalized occupancy.
Turning to CAGCTGAA, the binding signal was 0.0749 normalized occupancy.
Then TACGCGTA, with 0.0797 normalized occupancy.
Then ACAGCACG, with 0.0906 normalized occupancy; and TCAATAGA, with 0.0745 normalized occupancy; and CGTGGGAA, with 0.089 normalized occupancy.
With GTGTGCTA the figure was 0.0884 normalized occupancy.
For CCAAGCTA, the binding signal was determined as 0.0731 normalized occupancy.
Then ACAACGGG, with 0.0774 normalized occupancy; and AATGTGGG, with 0.0907 normalized occupancy; and ATCATGGA, with 0.0834 normalized occupancy.
Then AACATATG, with 0.1 normalized occupancy.
Then ACGATCAA, with 0.0748 normalized occupancy; and AAAGCATG, with 0.104 normalized occupancy; and ATGCGTCC, with 0.0782 normalized occupancy.
As to AACTTGCC, the binding signal is 0.0757 normalized occupancy.
As for ATGTGAAA, the binding signal worked out at 0.0872 normalized occupancy.
Consider CCCCCCCA, for which the binding signal was 0.0901 normalized occupancy.
With ACCAAGCG the figure was 0.0722 normalized occupancy; with ATGGACTA, 0.0826 normalized occupancy.
CCGTGTAG: the binding signal stood at 0.0808 normalized occupancy.
For AGTGCACG, the binding signal is 0.0853 normalized occupancy.
With CAAGCGAA the figure was 0.0755 normalized occupancy; with GCGATTCC, 0.0814 normalized occupancy; with ACCTTCAA, 0.0719 normalized occupancy.
With ATCATGTA the figure was 0.0811 normalized occupancy; with ATAGCATG, 0.103 normalized occupancy.
Then CCGTGCTA, with 0.0812 normalized occupancy; and AACGTTTA, with 0.0757 normalized occupancy; and CACGCAAG, with 0.0838 normalized occupancy.
Regarding CGCACAAA, the binding signal amounted to 0.0718 normalized occupancy.
Then ATGTCACG, with 0.101 normalized occupancy; and ATAACACA, with 0.0874 normalized occupancy.
Turning to AGATGCCC, the binding signal came out at 0.0786 normalized occupancy.
With AACGTGGT the figure was 0.125 normalized occupancy.
